{
  "source": "PubChem BioAssay (Tox21)",
  "note": "Inconclusive results are not listed. Active and inactive are the calls of the source. The call rests on the fitted dose curve. On the % scale 0 is the no-effect control and ±100 the full control effect.",
  "data": [
    {"biological_target": "Progesterone receptor (Homo sapiens) (UniProt P06401)", "sequence (P06401 whole entry, looked up)": "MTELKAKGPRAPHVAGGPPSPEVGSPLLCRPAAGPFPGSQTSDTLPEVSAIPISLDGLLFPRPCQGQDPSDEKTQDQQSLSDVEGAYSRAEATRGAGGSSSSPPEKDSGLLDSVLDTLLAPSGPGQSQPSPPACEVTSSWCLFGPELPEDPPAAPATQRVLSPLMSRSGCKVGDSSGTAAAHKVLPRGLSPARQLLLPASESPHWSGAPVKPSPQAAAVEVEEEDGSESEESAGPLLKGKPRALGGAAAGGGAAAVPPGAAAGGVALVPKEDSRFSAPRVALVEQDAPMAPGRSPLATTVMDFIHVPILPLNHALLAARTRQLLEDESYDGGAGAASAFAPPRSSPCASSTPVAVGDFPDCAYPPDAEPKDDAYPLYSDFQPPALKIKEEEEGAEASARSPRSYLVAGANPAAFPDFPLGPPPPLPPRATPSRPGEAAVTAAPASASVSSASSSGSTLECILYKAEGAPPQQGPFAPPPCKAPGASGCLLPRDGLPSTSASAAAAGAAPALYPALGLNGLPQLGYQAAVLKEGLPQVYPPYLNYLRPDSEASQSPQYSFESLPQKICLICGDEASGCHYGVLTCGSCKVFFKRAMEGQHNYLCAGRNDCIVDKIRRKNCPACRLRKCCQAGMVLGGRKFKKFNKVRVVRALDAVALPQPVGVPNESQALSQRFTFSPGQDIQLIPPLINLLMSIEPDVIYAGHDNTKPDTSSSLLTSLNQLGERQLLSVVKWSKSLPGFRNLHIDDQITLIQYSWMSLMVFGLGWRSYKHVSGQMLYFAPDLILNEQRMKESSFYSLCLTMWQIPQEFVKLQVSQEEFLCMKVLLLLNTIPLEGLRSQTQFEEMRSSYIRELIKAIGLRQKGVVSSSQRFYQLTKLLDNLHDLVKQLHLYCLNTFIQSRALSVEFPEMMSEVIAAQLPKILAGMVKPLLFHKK", "assay": "qHTS assay to identify small molecule agonists of the progesterone receptor (PR) signaling pathway (AID 1346784); further: nearly all actives have a fitted effect of over 30% in size", "details": "PR-UAS-bla HEK293T, beta-lactamase FRET ratio, 16 h; series mostly up to 92.4 µM; activation: at the top concentration", "source_text": "U.S. Tox21 Program National Center for Advancing Translational Sciences [NCATS] NIH Chemical Genomics Center [NCGC] U.S. Environmental Protection Agency [EPA] National Institutes of Environmental Health Sciences [NIEHS] National Toxicology Program [NTP] U.S. Food and Drug Administration [FDA] […] Endocrine disrupting chemicals (EDCs) and their interactions with steroid hormone receptors like PR causes disruption of normal endocrine function. To identify the compounds that activate PR signaling, a PR-UAS-bla GripTite cell line i.e. PR-UAS-bla HEK 293T (Invitrogen, Carlsbad, CA, USA) containing a beta-lactamase reporter gene under the control of an Upstream Activator Sequence (UAS) was used to screen Tox21 10K compound library.\nTox21 Assay Protocol Summary: PR-UAS-bla HEK 293T cells were dispensed at 3,000 cells/5 uL of assay medium containing 2% charcoal stripped FBS per well into black wall/clear-bottom 1536-well plates using a Multidrop Combi (ThermoFisher Scientific, Waltham, MA) dispenser. After the assay plates were incubated at a 37C and 5% CO2 for 6hr, 23 nL of compounds dissolved in DMSO, positive controls or DMSO only was transferred to the assay plate by a Pintool station (Kalypsys, San Diego, CA). The plates were incubated at 37C and 5% CO2 for 16hr. Then 1 uL of LiveBLAzer B/G FRET substrate was added using a BioRAPTR FRD (Flying Reagent Dispenser, Aurora Discovery, San Diego, CA). After the plates were incubated at room temperature for 2 hours, fluorescence intensity was measured by an Envision plate reader (PerkinElmer, Shelton, CT).", "values": [
      {"compound": "CN(C)CCCN(C)C", "activation": "-0.0517% [at 8.39 µM] (inactive)"},
      {"compound": "Cc1ccc2cccnc2c1", "activation": "0.81% (inactive)"},
      {"compound": "Cc1cc(O)c(Cl)cc1C", "activation": "0.169% (inactive)"},
      {"compound": "Cc1ccc2ccccc2n1", "activation": "0.0513% (inactive)"},
      {"compound": "CCCCN=C(N)N=C(N)N", "activation": "3.69% [at 42.5 µM] (inactive)"},
      {"compound": "C[C@@H]1CCC[C@H](C)N1CCCC(O)(c1ccccc1)c1ccccn1", "note": "(stereo not given in full)", "activation": "-0.761% [at 42.5 µM] (inactive)"},
      {"compound": "COC(C)(C)CC(C)=O", "activation": "-0.214% (inactive)"},
      {"compound": "O=C1CCCc2c(O)cccc21", "activation": "-2.23% [at 42.5 µM] (inactive)"},
      {"compound": "NCC1CCC(C(=O)Oc2ccc(CCC(=O)O)cc2)CC1", "note": "(stereo not given)", "activation": "-1.71% [at 42.5 µM] (inactive)"},
      {"compound": "CCCCC(O)/C=C(C)/C=C/C=C/C(=O)N1CCCC1=O", "note": "(stereo not given)", "activation": "1.13% [at 42.5 µM] (inactive)"},
      {"compound": "CC(=O)Nc1ccc(S(=O)(=O)Nc2cc(C)on2)cc1", "activation": "-0.529% [at 42.5 µM] (inactive)"},
      {"compound": "Cc1cc(N)no1", "activation": "-1.94% (inactive)"},
      {"compound": "O=c1[nH]c(=O)c2cn[nH]c2[nH]1", "activation": "0.343% (inactive)"},
      {"compound": "CCNC(=O)C(C)OC(=O)Nc1ccccc1", "note": "(stereo not given)", "activation": "-1.18% (inactive)"},
      {"compound": "CCCCC(CC)CCC(CC(C)C)OS(=O)(=O)O", "note": "(stereo not given)", "activation": "0.482% (inactive)"},
      {"compound": "CCCC(C)C(O)CC", "note": "(stereo not given)", "activation": "0.144% (inactive)"},
      {"compound": "CCCc1ccc(O)c(OC)c1", "activation": "-0.0957% (inactive)"},
      {"compound": "CCCCCCCCCCCCCCCC/C=C/C1CC(=O)OC1=O", "note": "(stereo not given)", "activation": "-0.0698% [at 42.5 µM] (inactive)"},
      {"compound": "CN(C)CCc1c[nH]c2ccc(CS(=O)(=O)N3CCCC3)cc12", "activation": "4.12% [at 42.5 µM] (inactive)"},
      {"compound": "CC(=O)c1c(C)cc(C(C)(C)C)cc1C", "activation": "-3.15% (inactive)"},
      {"compound": "CC1(C)S[C@@H]2[C@H](NC(=O)Cc3ccccc3)C(=O)N2[C@H]1C(=O)O", "note": "(tested in a mixture with another compound)", "activation": "0.102% [at 42.5 µM] (inactive)"},
      {"compound": "C=CCCCCCCCCOC(C)=O", "activation": "1.4% (inactive)"},
      {"compound": "CCc1ncc(C)[nH]1", "activation": "0.85% (inactive)"},
      {"compound": "CCCCCCCC(=O)N(C)C", "activation": "0.416% (inactive)"},
      {"compound": "CCCCCCCCC1CO1", "note": "(stereo not given)", "activation": "-0.954% (inactive)"},
      {"compound": "CCCC(=O)OC", "activation": "-1.22% (inactive)"},
      {"compound": "CSC(=O)c1cccc2nnsc12", "activation": "3.24% (inactive)"},
      {"compound": "CCCCN(CCCC)CCCCCCN(CCCC)CCCC", "activation": "-2.18% (inactive)"},
      {"compound": "CC(=O)OC1CCC(C(C)(C)C)CC1", "note": "(stereo not given)", "activation": "0.163% (inactive)"},
      {"compound": "COCCCOc1cc(C[C@@H](C[C@H](N)[C@@H](O)C[C@H](C(=O)NCC(C)(C)C(N)=O)C(C)C)C(C)C)ccc1OC", "activation": "0.818% [at 42.5 µM] (inactive)"},
      {"compound": "CC(C)(C)OC=O", "activation": "0.307% (inactive)"},
      {"compound": "C=C(C)C(=O)OCCOC1CC2CC1C1C=CCC21", "note": "(stereo not given)", "activation": "-2.31% (inactive)"},
      {"compound": "OCCC(F)(F)C(F)(F)C(F)(F)C(F)(F)C(F)(F)C(F)(F)F", "activation": "3.58% (inactive)"},
      {"compound": "Cc1cc2c(cc1CC(=O)c1sccc1S(=O)(=O)Nc1onc(C)c1Cl)OCO2", "activation": "-3.79% [at 42.5 µM] (inactive)"},
      {"compound": "CC(C)(C)C(=O)CC(=O)C(C)(C)C", "activation": "0.214% (inactive)"},
      {"compound": "CC(=O)c1ccc2ccc3ccccc3c2c1", "activation": "13.9% (inactive)"},
      {"compound": "C=CC(=O)OCCOCCOCC", "activation": "-1.09% (inactive)"},
      {"compound": "CCCCC(CC)COC(=O)CC#N", "note": "(stereo not given)", "activation": "-0.0954% (inactive)"},
      {"compound": "Cc1ccc(Br)cc1", "activation": "-0.478% (inactive)"},
      {"compound": "CCN1CCN(C(=O)N[C@@H](C(=O)N[C@@H]2C(=O)N3[C@@H]2SC(C)(C)[C@H]3C(=O)O)c2ccccc2)C(=O)C1=O", "activation": "-0.28% [at 42.5 µM] (inactive)"}
    ]}
  ]
}
